Pf Dd2 growth: Plasmodium falciparum Dd2 growth inhibition | P. falciparum Dd2 growth, SYBR Green, 72 h | Potency, µM (titrated, usually from 28.9 µM), usual class: inhibitors | 120,000 tested, 4.3% active; active = well fitted inhibition curve with a large enough effect; note: nearly all actives have a fitted effect of over 65% in size
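Readout: SYBR Green fluorescence, 485 nm excitation, 535 nm emission, after ~16 h lysis at 37C. Before that, Dd2-infected red cells (2.5% hematocrit) grew 72 h with compound, 29 uM top final concentration.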
Large screens that a line does not name were inactive. The full list was thinned out, with hits kept by preference.

CCCn1c(C)cnc1C1CCN(S(=O)(=O)c2cc(OC)ccc2OC)C1 (stereo not given)	Pf Dd2 growth 3.55µM
CCC(Sc1nc2cc3c(cc2c(=O)n1CCCC(=O)NCc1ccc(OC)cc1)OCO3)C(=O)NCCCOC (stereo not given)	none
CCN1c2cc(C(=O)N3CCN(c4ccc(OC)cc4)CC3)ccc2C(=O)N2CCCCC21 (stereo not given)	none
CCn1cc(S(=O)(=O)N2C[C@@H](C(=O)NC)[C@H](c3nc(C)no3)C2)cn1	none
Oc1cccc(-c2cc(C[C@@H]3CC[C@H](O)[C@@H](CNC4CCC4)O3)no2)c1	none
O=C(Cn1nc2c(cc1=O)CCCCC2)NCCn1c(=O)c(=O)[nH]c2ccccc21	none
Cc1ccc(NC(=O)N2CC(N(Cc3cccnc3)S(C)(=O)=O)C2)cc1C	none
COc1ccc(-c2cc([C@H]3CN4CC[C@H]3C[C@@H]4CNS(=O)(=O)c3ccc(Cl)cc3)n(C)n2)cc1OC	Pf Dd2 growth 0.63µM
O=C(Cn1c(-c2cccs2)cc2cc(F)ccc21)NCCCN1CCN(c2ccccc2F)CC1	Pf Dd2 growth 8.91µM
O=C(c1ccc2c(c1)N(Cc1ccccc1Cl)C(=O)c1ccccc1S2)N1CCCC1	none
CC(C)NC(=O)NC[C@H]1C[C@@H]2CCN1C[C@@H]2c1cc(-c2ccc3ccccc3c2)nn1C	Pf Dd2 growth 6.31µM
O=C(Nc1ccc(-c2nnc3n2CCCC3)cc1)C1CCCCC1	none
COc1ccc(-c2cc([C@H]3CN4CC[C@H]3C[C@@H]4CNS(=O)(=O)c3ccc(NC(C)=O)cc3)n(C)n2)cc1	none
O=C(N[C@H]1CCN2C(=O)c3cc(-c4ccsc4)ccc3NC(=O)[C@H]12)C1CCCC1	none
CN1CCN(C(CNC(=O)C(=O)Nc2cccc(Cl)c2)c2ccc3c(c2)OCO3)CC1 (stereo not given)	Pf Dd2 growth 7.1µM
COc1ccccc1CCC(=O)NC1CCN(c2cc(C(F)(F)F)nc(C)n2)CC1	none
Cc1ccccc1CN1CCc2nc(C(=O)N3CCOCC3)oc2CC1	none
Cc1cc(Cl)ccc1-c1ccc(C=O)cc1	none
Cc1nn(C)c2ncnc(NCc3nn[nH]n3)c12	none
O=C(CCC(F)(F)F)NC1CC(=O)N(Cc2ccccc2Cl)C1 (stereo not given)	none
CCOc1ccc(C(=O)NCC(c2ccc3c(c2)OCO3)N2CCOCC2)cc1 (stereo not given)	none
O=C(NCCc1ccccc1)[C@@H]1COCC(=O)N1Cc1ccc(F)cc1	none
COCCNC(=O)CC[C@]12CC[C@](C)(O)C[C@H]1C(C)(C)C[C@@H]2NC(=O)CC(C)(C)C	none
COc1cc(CNCc2ccccc2C)ccc1OCC(O)CN1CCC(O)CC1 (stereo not given)	none
O=C(c1ccccc1Cl)N1CCN(c2cc(C(F)(F)F)ncn2)CC1	none
COc1cc(CN2CC=C(C)CC2)ccc1OCC(O)CN1CCSCC1 (stereo not given)	none
CCn1cc(CNC(=O)c2cc(-c3ccc(C)c(C)c3)nc3ccccc23)c(C)n1	none
CN(C)[C@@H]1[C@@H](NC(=O)Cc2noc3ccccc23)[C@H]2CCO[C@H]21	none
COc1ccc(C2CCC(=O)N2Cc2ccc(F)cc2)cc1 (stereo not given)	none
CS(=O)(=O)CCc1nc(-c2ccco2)nn1-c1cccc(F)c1	none
COc1cc(CNC2CCCCC2)ccc1OCC(O)CN1CCSCC1 (stereo not given)	none
Cc1nc(-c2cccs2)cc([C@H]2CN3CC[C@H]2C[C@@H]3COC(=O)NC2CCCCC2)n1	none
C=CCC(=O)N1CCCC1C(=O)Nc1ccccc1-c1ccc(OC)cc1 (stereo not given)	none
CC(=O)N1CCC(C(=O)N2CCC3(CC2)NC(=O)N(c2ccc(F)cc2)N3)CC1	none
COCC(=O)NC[C@H]1O[C@H](Cc2cc(-c3ccc(F)cc3)on2)CC[C@@H]1O	Pf Dd2 growth 14.1µM
Cc1nnc([C@H]2CCN(Cc3cc4ccccc4o3)C2)o1	none
O=C(NC[C@H]1O[C@H](Cc2cc(-c3ccc(F)cc3)on2)CC[C@@H]1O)C1CCC1	none
O=C(N[C@H]1[C@H](O)[C@H](O)C[C@@H]1c1cccnc1)c1ccccc1	none
CC[C@@]1(O)CCN(C(=O)c2cccc(OCc3cccc(F)c3)c2)C[C@H]1O	none
Cc1nc(N2CCC(NC(=O)c3cccnc3)CC2)cc(C(F)(F)F)n1	none
Cc1ccc(-c2cc(C(=O)NCc3cnn(C)c3C)c3cc(Br)ccc3n2)cc1	Pf Dd2 growth 11µM
CSc1ccc(-c2nc(CN3CCCC(CO)C3)c(C)o2)cc1 (stereo not given)	none
CCOC(=O)c1ccc2c(c1)N(CC(=O)Nc1cc(F)ccc1F)C(=O)c1ccccc1S2	none
Cn1cc(CN2C[C@@H]3C[C@H](C2)c2ccc(NC(=O)COc4ccccc4)c(=O)n2C3)c2ccccc21	none
Cc1nc(CC2CCN(c3nccc(-c4cccnc4)n3)CC2)no1	none
Cc1cc(=O)n2[nH]c(CC(=O)N3CCn4nc(C(C)O)cc4C3)nc2n1 (stereo not given)	none
C=CCn1cc(CN2CCOC(Cc3cccc(OC)c3)C2)c(C)n1 (stereo not given)	none
O=C1CO[C@H]2CCN(CCCc3ccccc3)CC[C@@H]2N1c1ccccc1	none
CNCc1cn(C2CCN(Cc3c(OC)ccc(F)c3F)CC2)nn1	none
COc1ccc(CNC(=O)c2nnn3cc(C)[nH]c(=O)c23)cc1	none
CC(=O)Nc1ccc(C2(C(=O)NCc3ccc4c(c3)OCO4)CCC2)cc1	none
COc1cc(=O)n2c(c1C(=O)Nc1ccc(F)c(Cl)c1)CCCC2	none
Cc1cn2nnc(C(=O)NCC3CCCCC3)c2c(=O)[nH]1	Pf Dd2 growth 6.31µM
COc1ccc(-c2noc(-c3nc(-c4ccc5c(c4)OCO5)no3)n2)c(OC)c1	none
COc1cc(CNC2CCCCCCC2)ccc1OCC(O)CN1CCSCC1 (stereo not given)	Pf Dd2 growth 8.9µM
Cc1nn(C)cc1C(=O)N1C[C@@H](CO)[C@H](c2ccccn2)C1	none
COc1ccc2[nH]c3c(c2c1)CCN(C)C31CCN(C(=O)C2CCC2)CC1	none
CC(C)c1ccc(NC(=O)C2CCN(C(=O)c3ccc(F)cc3)CC2)cc1	none
O=C(NC1CCN(c2cc(-c3ccc(Cl)cc3)[nH]n2)CC1)c1ccc(F)cc1F	none
Cc1nc(-c2cccs2)cc([C@H]2CN3CC[C@H]2C[C@@H]3CO)n1	Pf Dd2 growth 11µM
Cc1c(C(=O)N2CCCCCC2)c(S(=O)(=O)N(Cc2ccccc2)C(C)(C)C)c(C)n1C	Pf Dd2 growth 13µM
Cc1cc(C)n(CCC(=O)N2CCC(Cc3nc(-c4ccccc4)n[nH]3)CC2)n1	none
CCCc1noc(-c2cn(C3CCN(C(=O)c4ccsc4)CC3)nn2)n1	none
Cc1ccc(CNC(=O)N2CCC(Cc3nc(-c4ccncc4)n[nH]3)CC2)cc1	none
COc1ccc(Cn2c(C3CCN(C(=O)Cc4cccs4)CC3)n[nH]c2=O)cc1	none
Cc1cn2nnc(C(=O)NCc3ccc4c(c3)OCO4)c2c(=O)[nH]1	Pf Dd2 growth 6.31µM
CCNC(=O)N1CCCC1c1noc(CCC(=O)NCCC(C)C)n1 (stereo not given)	none
Cc1ccc([C@@H]2CN(C(=O)c3snnc3C)[C@@H]3C4CCN(CC4)[C@@H]32)cc1	Pf Dd2 growth 14µM
O=C(NC[C@H]1O[C@H](Cc2cc(-c3ccc(F)cc3)on2)CC[C@@H]1O)c1ccc(F)cc1	none
Cc1ccc(CN2CCN(C(=O)C3Cn4cccc4C(=O)N3C)CC2)cc1 (stereo not given)	none
OC(COc1ccccc1CNCCc1ccccc1)CN1CCSCC1 (stereo not given)	Pf Dd2 growth 1.6µM
CCC(=O)NCC(c1ccc2c(c1)OCO2)N1CCN(c2ccccc2)CC1 (stereo not given)	none

Bioassay records: PubChem, National Center for Advancing Translational Sciences (NCATS)
